# From PubChem BioAssay
# Sampled rows, rich in hits. Any-hit rate of the full collection: about 10%.
# KB-3-1 tox: kills parental KB-3-1 adenocarcinoma cells. KB-3-1 viability, CellTiter-Glo ATP luminescence, 72 h. Potency, µM (series often up to 46.1 µM), hits mostly cytotoxic. 400,000 compounds, 1.4% hits; note: % is set by controls: 0 for no effect and ±100 for the full control effect; nearly all actives have a fitted effect of over 60% in size
#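 KB-3-1 cells, DMEM (no phenol red) + 10% FBS; compound by pin transfer, 72 h, 37 °C. Readout: CellTiter-Glo luminescence after 10 min. Data normalized, curve-fitted.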
# SW480 rereplic: induces DNA re-replication in SW480 colon adenocarcinoma cells. SW480 DNA re-replication, Hoechst DNA content imaging, 48 h. Potency, µM (titrated, usually from 46.1 µM), for the others: top-dose re-replication activation, hits mostly activators. 340,000 compounds, 1.8% hits. AID 624297; note: % of control where 0% means no effect; nearly all actives have a fitted effect of over 55% in size
#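 Treated cells incubate 48 hr (37 C, 5% CO2), are stained 40 min with Hoechst, and nuclear fluorescence is enumerated; a rise in nuclei with high DNA signal marks re-replication.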
# MCF10A rereplic: inducers of DNA re-replication in MCF 10A breast cells | MCF 10A DNA re-replication, Hoechst nuclear intensity, 48 h | Potency, µM (titrated, usually from 46.1 µM), inactives show at the highest dose activity, positive = re-replication, usual class: activators | 350,000 compounds, 2.9% hits; note: % of control where 0% means no effect; nearly all actives have a fitted effect of over 50% in size
# Gal4-VP16 FLuc: inhibits Gal4-VP16 luciferase reporter, ROR gamma counter-screen. Drosophila S2 Gal4-VP16 UAS-luciferase, luminescence, 20 h. Potency, µM (doses to about 53.6 µM), for the others: at the top dose activity, negative = inhibition, hits mostly inhibitors. 310,000 compounds, 3.5% hits;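 note: Gal4-VP16 expression switched on by copper sulfate through the metallothionein promoter; % is set by controls: 0 for no effect and ±100 for the full control effect; nearly all actives have a fitted effect of over 50% in size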
# KB-V1 MDR tox: kills drug-selected multidrug resistant KB-V1 cells. KB-V1 MDR cells viability, CellTiter-Glo, 72 h. AID 1347076. 400,000 compounds, 3.4% hits. Potency, µM (top dose mostly 46.1 µM), hits mostly cytotoxic; note: % is set by controls: 0 for no effect and ±100 for the full control effect; nearly all actives have a fitted effect of over 60% in size
#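 Cytotoxicity toward P-gp-expressing KB-V1 cells was determined as loss of CellTiter-Glo luminescence after 72 h at 37 degrees C. Compounds were tested in quantitative HTS format across a concentration range, with curves fitted to normalized data.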
# RORgamma inh: blocks mouse ROR gamma transcriptional activity; Drosophila S2 Gal4-RORgamma UAS-luciferase reporter, 20 h; Potency, µM (top dose mostly 53.6 µM), for inactives: at the top dose activity change, negative = inhibition, actives largely listed as inhibitors; AID 2551; 310,000 compounds, 5.4% hits; note: % is set by controls: 0 for no effect and ±100 for the full control effect; nearly all actives have a fitted effect of over 60% in size
# Target sequence (P51450 whole entry, looked up, the tested form may be a part): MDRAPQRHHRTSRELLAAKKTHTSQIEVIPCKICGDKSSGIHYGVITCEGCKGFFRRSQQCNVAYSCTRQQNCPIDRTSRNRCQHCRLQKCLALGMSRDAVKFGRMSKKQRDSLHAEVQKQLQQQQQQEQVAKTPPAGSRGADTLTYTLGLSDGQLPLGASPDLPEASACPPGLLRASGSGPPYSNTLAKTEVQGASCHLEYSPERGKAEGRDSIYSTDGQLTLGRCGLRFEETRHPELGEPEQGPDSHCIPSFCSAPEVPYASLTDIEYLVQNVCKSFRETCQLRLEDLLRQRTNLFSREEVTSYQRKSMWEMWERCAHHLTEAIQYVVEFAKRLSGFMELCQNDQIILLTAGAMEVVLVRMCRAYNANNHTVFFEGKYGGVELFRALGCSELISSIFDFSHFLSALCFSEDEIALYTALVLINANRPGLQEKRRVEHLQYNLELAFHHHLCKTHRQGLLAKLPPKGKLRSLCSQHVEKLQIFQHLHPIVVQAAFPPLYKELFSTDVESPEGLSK
#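 Read-out: Photinus luciferase luminescence; inhibitors lower reporter signal. Insect Schneider cells with Gal4-ROR gamma fusion under metallothionein promoter, UAS reporter; 700 uM final copper sulfate induction, 20 hr, ambient temperature.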
# * marks the source's active call; other numbers are inactive results; i = inactive; ? = inconclusive; . = no result shown; [ ] = remark or other dose. Calls come from the whole dose curve; as a rule, active = well fitted curve in the direction sought with a large enough effect; inconclusive = small, poorly fitted or top-dose-only effect, or another doubt; inactive = no such curve, though single readings can be large; an effect the other way counts as inactive or inconclusive. Potency is the fitted concentration of half-maximal effect.
SMILES,KB-3-1 tox,SW480 rereplic,MCF10A rereplic,Gal4-VP16 FLuc,KB-V1 MDR tox,RORgamma inh
CC(=O)c1cccc(NC(=O)C2(C)Cc3c(-c4cccc(C(N)=O)c4)ccnc3O2)c1 (stereo unspecified),i,.,.,.,i,.
Cc1ccc(-c2cn(-c3ccccc3F)c(=S)[nH]2)cc1,i,-47.3%,2.2%,7.08µM*,i,1.78µM*
COc1cc2c(cc1NC(=O)C(C)OC(=O)C1CC(=O)N(Cc3ccco3)C1)oc1ccccc12 (stereo unspecified),i,-1.0%[9.22 µM],?,?,i,?
NS(=O)(=O)c1ccc(CNC(=S)Nc2cc(S(=O)(=O)N3CCOCC3)ccc2Cl)cc1,i,-12.3%,2.0%,.,i,.
Cc1ccc(OCc2cc(=O)n3cc(C)sc3n2)c(C)c1,i,.,.,.,i,.
CCC(=O)N1CCC1(C)C(=O)Nc1ccc(Cl)c(Cl)c1 (stereo unspecified),i,.,.,.,i,.
COc1ccc(CC(=O)Nc2c(C(=O)Nc3ccc(F)cc3)oc3ccccc23)cc1OC,i,.,.,.,i,.
CCOC(=O)Nc1ccc(NS(=O)(=O)c2ccc(C)cc2)cc1,i,?,13.9%,-0.3%,?,?
CCOC(=O)c1cnc2ccc(OCC)cc2c1N(C)Cc1ccccc1,i,9.1%,?,?,?,14.1µM*
O=C(c1ccccc1-c1nc(-c2ccc(F)cc2)no1)N1CCCC1,i,-4.1%,23.0%,-8.4%,?,?
Cc1cc(C)n(-c2nc(SCC(=O)O)c3c4c(sc3n2)COC(C)(C)C4)n1,i,10.1%,5.8%,?,?,7.08µM*
Cc1ccc(NC(=O)c2ccccc2NS(=O)(=O)c2ccc(Cl)s2)cc1S(=O)(=O)N1CCOCC1,i,1.9%,7.31µM*,?,20.6µM*,?
OC1CCCN(c2c3c(nc4cc(-c5cccc(Cl)c5)nn24)CCC3)C1 (stereo unspecified),i,5.9%,-4.8%,-19.1%,16.4µM*,32.1%
Cc1ccc(S(=O)(=O)N2C[C@H]3C(=O)C[C@@H](c4ccccc4C)N(S(=O)(=O)c4ccc(C)cc4)[C@H]3C[C@H]2c2ccccc2)cc1,i,.,.,.,i,.
CN(C)c1ccc(NC(=S)c2ccc3ccccc3n2)cc1,i,-4.2%,-6.3%,?,i,6.31µM*
COC(=O)[C@@]12C[C@@H](CC(=O)NCc3cccc(C(F)(F)F)c3)C(=O)N(CCc3ccc(OC)c(OC)c3)C1=CCC(C)(C)C2,?,.,.,.,16.4µM*,.
Cc1ccc(C(=O)Cc2ccccc2)o1,i,1.03µM*,1.1%,.,i,.
CC(=O)Nc1ccc(S(=O)(=O)Oc2ccc(C(=S)N3CCC(O)CC3)cc2)cc1,i,1.9%,0.1%,35.5µM*,i,?
CCOCCc1nnc(NC(=O)C(=O)c2cc(C)n(-c3cccc(C)c3)c2C)s1,i,.,.,.,i,.
CCN(CC)C(=S)Nc1ccc(OC)cc1,i,0.6%,-1.3%,2.6%,i,-34.1%
Fc1cc(F)cc(NC(=S)NN2CCOCC2)c1,i,-1.8%,-0.2%,7.4%[10 µM],i,10µM*
Cc1ccc(S(=O)(=O)NN=C2CC3CCC2(C)C3(C)C)cc1 (stereo unspecified),i,1.2%,10.6%,.,i,.
O=C(CCCCn1c(=O)c2ccccc2n(CC(=O)Nc2cccc(F)c2)c1=O)NCCc1ccccc1,i,.,.,.,i,.
O=C(Cn1cnc2c(nc3n2CCCCC3)c1=O)Nc1ccc(F)c(Cl)c1,i,.,.,.,i,.
COc1cccc(C(=O)Nc2nc3c(s2)CN(C)CC3)c1,i,-2.6%,-2.5%,12.6µM*,i,14.6%
SMILES,KB-3-1 tox,SW480 rereplic,MCF10A rereplic,Gal4-VP16 FLuc,KB-V1 MDR tox,RORgamma inh
CN(C(=O)CSc1nnc(COc2ccccc2)o1)c1ccccc1,i,.,.,.,i,.
CC(=O)N1c2ccc(S(=O)(=O)NCC3CCC(C(=O)Nc4cc(C)ccn4)CC3)cc2CC1C (stereo unspecified),23.1µM*,?,16.4%,7.08µM*,i,?
COc1cc(OC)c(Nc2cc(C)nc3ncnn23)cc1Cl,i,.,.,.,i,.
Cc1nnc(SCC(=O)Nc2nnc(-c3ccccc3)o2)s1,i,-7.3%,0.2%,.,i,.
COc1ccc(C(=O)NC2=NCCS2)cc1S(=O)(=O)N1CCCCC1C (stereo unspecified),i,-2.0%,-0.9%,-2.3%,?,14.1µM*
Cc1ccccc1NC1=C/C(=N\S(=O)(=O)c2cccs2)c2ccccc2C1=O,?,4.11µM*,?,5.62µM*,7.31µM*,3.98µM*
CCCCCC(=O)NNC1=NCC(Cc2ccccc2)S1 (stereo unspecified),i,-0.4%,-3.0%,?,?,1.41µM*
Cc1cc(C=O)c(C)n1-c1ccc2c(c1)OCO2,i,-1.2%,1.2%,-7.2%,i,-5.9%
CCn1cc(C2=NC(CCSC)CO2)c2ccccc21 (stereo unspecified),i,-2.9%,-0.6%,?,i,7.94µM*
COC(=O)[C@@]12C[C@@H](CC(=O)NCc3cccc(C(F)(F)F)c3)C(=O)N(Cc3ccc4c(c3)OCO4)C1=CCC(C)(C)C2,?,.,.,.,20.6µM*,.
Fc1ccc(NC(=S)N2CCc3ccccc32)cc1,i,-2.6%,1.7%,?,i,11.2µM*
COc1ccccc1N1CCN(/N=C/c2cc(OC)c(OC)c(OC)c2)CC1,i,-81.3%,-73.7%,-11.7%,14.6µM*,22.4%
O=C(N/N=C/c1ccccc1[N+](=O)[O-])c1cccs1,i,-6.2%,0.6%,4.8%,i,11.5%
CCc1ccc(C2CC(=O)Oc3c2c(=O)n(C)c2ccccc32)cc1 (stereo unspecified),i,.,.,.,i,.
CCOC(=O)c1c(NC(=S)NC(C)=O)sc(C)c1C,i,-3.7%,12.6%,11.2µM*,i,7.94µM*
Cc1c2c(n3c(nc4ccccc43)c1C#N)N(c1ccccc1)CC2,.,10.0%,5.3%,0.4%,.,-16.1%
CC(C)(C)c1ccc(-n2ncc3c2CCCC3NC(=O)CN2CCOC2=O)cc1 (stereo unspecified),i,7.8%,28.4%,12.6µM*,i,-2.6%
CNC(C)C#Cc1ccc2sc3cccc(OC)c3c(=O)c2c1 (stereo unspecified),i,7.31µM*,?,-10.7%,i,-38.1%
COc1ccc(NC(=O)c2cc(-c3cc(OC)c(OC)c(OC)c3)nc3ccccc23)cc1OC,?,-4.2%,19.5%,-3.5%,20.6µM*,5.0%
Cc1ccc(C)c(S(=O)(=O)N2CCCOC2CNC(=O)C(=O)NCCC2=CCCCC2)c1 (stereo unspecified),i,4.1%,1.9%,-5.3%,5.17µM*,-20.7%
COc1cc(/C=C/C(=O)c2c(O)cc(C)oc2=O)cc(OC)c1O,?,-1.1%,2.1%,-18.7%,?,-29.4%
Brc1cccc(-c2nc3c4ccccc4ccn3c2Cc2ccsc2)c1,i,.,.,.,i,.
